HT1080NT lethal: kills 2HG-producing HT-1080-NT fibrosarcoma cells | HT-1080-NT fibrosarcoma viability, CellTiter-Glo ATP luminescence, 48 h | 360,000 tested, 1.6% active | Potency, µM (top dose mostly 46.1 µM), inactives show at the top dose activity, negative = less viability, hits mostly cytotoxic;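 also: NT is the 2HG producing partner of a matched IDH1 knockdown line; potency is read from the fitted curve at half-maximal effect; 0% = DMSO-treated cells and -100% = media-only wells without cells; nearly all actives have a fitted effect of over 55% in size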
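750 cells/well, RPMI + 5% FBS; 2 h settle, compound pin-transfer, 48 h at 37 degrees C. CellTiter-Glo 10 min RT, luminescence. Normalized to DMSO and media-only wells.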
TDP1 cell CPT: growth inhibition of DT40 Tdp1-/-;hTDP1 cells with camptothecin (screen for TDP1 inhibitors) | 420,000 tested, 12% active | AID 686979 | chicken DT40 Tdp1-/-;hTDP1 cells + 20 nM CPT, ATP luminescence, 48 h | Potency, µM (top dose mostly 46.2 µM), for the others: at the top dose activity change, negative = growth inhibition, hits mostly inhibitors; also: potency is read from the fitted curve at half-maximal effect; nearly all actives have a fitted effect of over 55% in size
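Chicken DT40 Tdp1-/- cells stably complemented with human TDP1 were seeded at 400 cells/well in medium containing 20 nM camptothecin, exposed to pin-transferred compounds, and grown at 37 °C for at least 48 hr. Viability was read as ATP luminescence.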
IL1B secr inh: blocks inflammasome-driven IL-1 beta release; 360,000 tested, 4.7% active; AID 743279; activity change, % at 57.5 µM; THP-1 LPS/ATP IL-1B secretion, AlphaLISA, 16 h; active compounds read low; in the data active = activity change below about -50%; inconclusive = mostly about -30% to -49%
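THP-1 cells pretreated 1 hr with compounds (up to 57.5 uM final), then stimulated with LPS (250 ng/mL final) plus ATP (1.25 mM final); secreted IL-1B measured by AlphaLISA after 16 hr, decreased signal indicating inhibition.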
ALOX12 inh: ALOX12 (human) lipoxygenase inhibition. Potency, µM (highest dose often 108 µM), for inactives: at the highest dose activity change, negative = inhibition, usual class: inhibitors. purified 12hLO, xylenol orange hydroperoxide absorbance. AID 1671190. 580,000 tested, 1.1% active; also: potency is read from the fitted curve at half-maximal effect
Target sequence (P18054 whole entry, looked up): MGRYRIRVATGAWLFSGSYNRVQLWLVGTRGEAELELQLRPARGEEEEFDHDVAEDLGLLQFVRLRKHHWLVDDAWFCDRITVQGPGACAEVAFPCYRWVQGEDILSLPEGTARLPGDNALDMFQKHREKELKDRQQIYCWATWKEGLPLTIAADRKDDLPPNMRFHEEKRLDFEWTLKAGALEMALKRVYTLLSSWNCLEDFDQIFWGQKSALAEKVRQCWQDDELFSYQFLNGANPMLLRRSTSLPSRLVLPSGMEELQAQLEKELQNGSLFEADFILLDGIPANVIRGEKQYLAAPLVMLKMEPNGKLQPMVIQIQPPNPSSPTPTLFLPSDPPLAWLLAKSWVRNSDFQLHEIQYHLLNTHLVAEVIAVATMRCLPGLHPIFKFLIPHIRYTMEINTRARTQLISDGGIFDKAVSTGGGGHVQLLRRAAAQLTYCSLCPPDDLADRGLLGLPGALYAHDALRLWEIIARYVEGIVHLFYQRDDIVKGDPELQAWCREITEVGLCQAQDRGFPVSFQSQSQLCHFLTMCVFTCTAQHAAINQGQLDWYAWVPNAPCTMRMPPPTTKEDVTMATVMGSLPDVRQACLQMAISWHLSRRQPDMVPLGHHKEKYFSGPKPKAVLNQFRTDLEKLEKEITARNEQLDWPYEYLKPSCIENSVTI
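Purified human 12hLO at 150 nM in 25 mM Hepes, 0.01% Triton X-100, pH 7.0, preincubated 15 min at room temperature with compound. Reaction started with 40 uM arachidonic acid, 30 min at room temperature. Hydroperoxide measured by Fe-xylenol orange, 573/405 nm absorbance ratio.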
HT1080 IDH1KD tx: toxicity to HT-1080 IDH1 knockdown cells (counter line); HT-1080 IDH1 knockdown viability, ATP luminescence, 48 h; Potency, µM (titrated, usually from 46.1 µM), without a hit: at the top dose activity, negative = toxicity, most hits filed as cytotoxic; 360,000 tested, 2% active;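 also: potency is read from the fitted curve at half-maximal effect; 0% = DMSO wells and -100% = cell-free medium wells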
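Viability of IDH1-knockdown HT-1080 fibrosarcoma cells was assessed by CellTiter-Glo after 48 h at 37 °C with titrated compound; concentration-effect curves were classified by fit quality and response size.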
TDP1 cell noCPT: qHTS for Inhibitors of human tyrosyl-DNA phosphodiesterase 1 (TDP1): qHTS in cells in absence of CPT; DT40 Tdp1-/- hTDP1 cells, no CPT, ATP luminescence, 48 h; Potency, µM (top dose mostly 46.2 µM), inactives show at the highest dose activity change, negative = growth inhibition, usual class: inhibitors; 420,000 tested, 15% active; AID 686978, 2013; also: potency is read from the fitted curve at half-maximal effect; nearly all actives have a fitted effect of over 55% in size
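Chicken DT40 Tdp1-/- cells complemented with human TDP1, screened without camptothecin (DMSO vehicle only), 400 cells/well. Compounds pin-transferred, cells incubated at 37 °C for at least 48 hr. Growth read as ATP-dependent luminescence (CellTiter-Glo, 30 min at RT).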
An asterisk follows results filed as active; ? = inconclusive; nt = not tested or not shown; [ ] = another dose, or the depositor's remark. This is one part of a sample in which hits are shown more often than they occur. Unless noted, calls follow the shape of the dose curve; as a rule, active = well fitted curve in the direction sought with a large enough effect; inconclusive = small, poorly fitted or top-dose-only effect, or another doubt; inactive = no such curve, though single readings can be large; an effect the other way counts as inactive or inconclusive. Unless noted, % is scaled to controls: 0 for no effect and ±100 for the full control effect.

SMILES | HT1080NT lethal | TDP1 cell CPT | IL1B secr inh | ALOX12 inh | HT1080 IDH1KD tx | TDP1 cell noCPT
C[C@@H](NC(=O)c1nc[nH]c1C(=O)N[C@@H](CCCCNC(=O)OC(C)(C)C)C(=O)OC(C)(C)C)c1ccccc1 | 6% | ? | -25 | -13% | ? | -94%
COc1ccc(-c2csc3ncnc(N4CCN(c5ccccc5)CC4)c23)cc1 | -20% | ? | -22 | -4% | ? | ?
CCOc1ccc(OCC)c(NC(=O)c2nnn(CC(=O)Nc3cc(C)cc(C)c3)c2N)c1 | ? | -23% | -14 | -12% | 21µM* | -25%
CC(C)Cc1ccc(S(=O)(=O)NCc2nc3cccnc3n2Cc2ccccc2)cc1 | nt | ? | nt | 2% | nt | 18µM*
N#C/C(=C\c1ccc(-c2ccccc2[N+](=O)[O-])o1)C(N)=O | 5% | -23% | -15 | -4% | 0% | 7%
Nc1ccc(Nc2nc(-c3ccncc3)cs2)cc1 | ? | ? | ? | -4% | ? | 18µM*
CN(C)C(=O)C1CN(C(=O)c2ccc(Br)cc2)CC12CCOCC2 (stereo unspecified) | nt | nt | nt | 19% | nt | nt
CC(C)c1ccc(N2C(=O)CC(Sc3ncccn3)C2=O)cc1 (stereo unspecified) | 9% | ? | -14 | ? | 9% | ?
COc1cc(/C=C/C(=O)Nc2nc3ccc(S(=O)(=O)N(C)C)cc3s2)cc(OC)c1OC | ? | ? | 28 | 20% | 6.5µM* | ?
Cc1cccc(OCC(=O)NCC(=O)N/N=C/c2ccc(O)cc2O)c1 | -19% | 16µM* | 188 | -5% | 18µM* | 5.8µM*
CCOc1ccc(-n2c(SCC(=O)NCc3ccco3)nnc2-c2c[nH]c3ccccc23)cc1 | 0% | ? | -29 | 8% | -19% | 13µM*
CC(NC(=O)CCc1ncc(-c2ccccc2)o1)c1ccc2c(c1)NC(=O)CO2 (stereo unspecified) | nt | nt | nt | -13% | nt | nt
CC(/C=N/n1c(-c2ccc(Cl)cc2)n[nH]c1=S)=C\c1ccco1 | -1% | ? | 3 | 32µM* | 13% | ?
CC(C)c1ccc(NC(=O)c2ccc3c(c2)CCCN3S(C)(=O)=O)cc1 | nt | 6.5µM* | nt | -22% | nt | 4.1µM*
CN(C)CCCNC(=O)C[C@H]1C[C@H](C(=O)N2CCCCC2)[C@@]2(CCc3ccccc3)c3[nH]c4cc(CCC(=O)N(C)C)ccc4c3CCN2C1=O | 0% | -5% | -10 | -3% | 3% | -9%
Cc1cccc(-n2c(SCc3cc(=O)n4ccsc4n3)nc3ccccc32)c1 | -22% | 13µM* | -2 | -3% | -14% | 16µM*
CCC(=O)c1ccc(N2CCN(C(=O)c3ccccc3)CC2)c(F)c1 | 13% | 18µM* | 29 | -4% | -4% | 7.3µM*
O=C(CC1C(=O)NCCN1Cc1cccc(F)c1)NC1CCC1 (stereo unspecified) | -6% | 5% | -61* | 119% | 0% | 18%
CCCC(=O)Nc1ccccc1-c1nnn(CC(=O)Nc2ccc(OC)cc2)n1 | -10% | ? | 7 | 5% | -12% | 21µM*
CCOC(=O)C1CCN(C(=O)c2sc3nc(-c4ccccc4)cn3c2C)CC1 | 2% | ? | 10 | -2% | -3% | 18µM*
COC(=O)c1ccc(COC(=O)c2ccc(C(C)=O)s2)cc1 | nt | nt | nt | 19% | nt | nt
CC(C)C(=O)Nc1cccc(COc2ccc(CN(Cc3ccccc3)C(=O)OC(C)(C)C)cc2)c1 | -7% | ? | -6 | -8% | -15% | 16µM*
Cc1ccc(C(=O)Nc2cccc(C(F)(F)F)c2)cc1NC(=O)c1c[nH]c2cc(C(F)(F)F)ccc2c1=O | 7% | 5.2µM* | 38 | 2% | 12% | ?
Cc1cccc2cc(CN(Cc3ccccc3)C(=O)c3ccco3)c(=O)[nH]c12 | nt | nt | nt | -40% | nt | nt
Cc1cc(C(=O)CSc2nnc(COc3ccc(Cl)cc3)o2)c(C)n1C1CC1 | nt | nt | nt | 10% | nt | nt
SMILES | HT1080NT lethal | TDP1 cell CPT | IL1B secr inh | ALOX12 inh | HT1080 IDH1KD tx | TDP1 cell noCPT
CCCCn1nc(C(=O)N2CCC(C(=O)Nc3ccc4c(c3)OCO4)CC2)c2ccccc2c1=O | nt | nt | nt | -15% | nt | nt
CNNC(=S)Nc1cccc(C(F)(F)F)c1 | 4% | 1% | 0 | ? | 5% | 1%
COc1ccccc1C(=O)Nc1cccc(-c2nc3ccccc3o2)c1C | nt | nt | nt | -15% | nt | nt
Cc1cc(C)c2c(=O)cc(C(=O)NCc3ccccc3)oc2c1 | -4% | 4% | 30 | 0% | -11% | -14%
COc1ccccc1C1C(C(N)=O)=C(C)Nc2nc(-c3ccc(Cl)cc3)nn21 (stereo unspecified) | -3% | 3% | -25 | 22%[57.4 µM] | -3% | 10%
CC1CC(C)CN(C(=O)C2CCCN(c3ncnc4c3nc3n4CCCCC3)C2)C1 (stereo unspecified) | -13% | 23µM* | -8 | ? | -6% | 15µM*
CC(C)c1nc(N2CCN(C(=O)C(=O)NCCO)CC2)c(C#N)c2c1CCCC2 | nt | nt | nt | 23% | nt | nt
Cc1ccc(Cl)cc1N1CCN(C2CCCCC2NS(=O)(=O)c2ccccc2)CC1 (stereo unspecified) | -7% | 16µM* | 21 | nt | 3% | 18µM*
CC(C)C(Cl)=NOC(=O)Nc1ccc(S(N)(=O)=O)cc1 | -1% | 1.2µM* | -99* | 1% | ? | 2.6µM*
Cc1ccc(C)c(CN2C(=O)c3ccccc3S(=O)c3ccc(C(=O)N4CCN(c5ccccn5)CC4)cc32)c1 (stereo unspecified) | ? | ? | -24 | 4% | -12% | 16µM*
COc1ccc(CN2CCC([C@H]3[C@@H](OC)C(=O)N3C(C)C)CC2)cc1CN1CCCC1 | nt | nt | nt | 102% | nt | nt
COc1ccc(-c2nc(CCNC(=O)Cc3ccc(F)cc3)cs2)cc1 | nt | 15µM* | nt | -1% | nt | 18µM*
CCc1ccc(Cn2c(CNS(=O)(=O)c3ccc(C)c(C)c3)nc3cccnc32)cc1 | nt | ? | nt | -11% | nt | ?
COc1cccc(CNC(=O)CCn2ccc3cc(S(=O)(=O)N4CCC(C)CC4)ccc32)c1 | -23% | ? | ? | -2% | -8% | -25%
CCCNC(=O)COC(=O)c1cccnc1Nc1ccccc1F | -1% | -27% | -9 | -15% | -2% | 16µM*
Cc1c(O)ccc(/C=N/Nc2nc(-c3cccnc3)nc3ccccc23)c1O | 18µM* | 5.2µM* | -19 | 14% | ? | 3.7µM*
